# Laboratory results published in the supplement of paper PMC8253809.
# Where “and” joins values, the source holds several entries; their conditions need not be identical. Equal entries are not always repeated.
# Tests used:
# Test in all cases: growth inhibition (% activity, log2 RLU normalised to DMSO / staurosporine); higher = more growth inhibition
# Details in all cases: 33 µM
# DIPGX29 = system: DIPGX29 (H3.3 K27M diffuse intrinsic pontine glioma line)
# Procedure, shortened: (§1)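 Approved drugs were tested in triplicate at a single final concentration of about 33 μM for 7 days at 37 °C, 5% CO2, on pHGG cell lines and H9-derived neural stem cells. Readout was CellTiter-Glo luminescence, log2-transformed and scaled per plate to % activity between solvent and positive control wells. The median over replicates gives the growth-inhibition value.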
# DIPGX37 = system: DIPGX37 (H3.3 K27M diffuse intrinsic pontine glioma line)
# Procedure, shortened: as §1
# DIPGX7 = system: DIPGX7 (H3.3 K27M diffuse intrinsic pontine glioma line)
# Procedure, shortened: as §1
# DIPGX9 = system: DIPGX9 (diffuse intrinsic pontine glioma line)
# Procedure, shortened: as §1
# HGGX39 = system: HGGX39 (paediatric high-grade glioma line)
# Procedure, shortened: as §1
# HGGX6 = system: HGGX6 (H3.3 G34R paediatric high-grade glioma line)
# Procedure, shortened: as §1
# HNSC = system: HNSC
# Procedure, shortened: as §1
# SUDIPGIV = system: SUDIPGIV (diffuse intrinsic pontine glioma line)
# Procedure, shortened: as §1
# SUDIPGVI = system: SUDIPGVI (diffuse intrinsic pontine glioma line)
# Procedure, shortened: as §1
# SUDIPGXIII = system: SUDIPGXIII (diffuse intrinsic pontine glioma line)
# Procedure, shortened: as §1
SMILES,growth inhibition (DIPGX29),growth inhibition (DIPGX37),growth inhibition (DIPGX7),growth inhibition (DIPGX9),growth inhibition (HGGX39),growth inhibition (HGGX6),growth inhibition (HNSC),growth inhibition (SUDIPGIV),growth inhibition (SUDIPGVI),growth inhibition (SUDIPGXIII)
CC1(C)O[C@@H]2C[C@H]3[C@@H]4CCC5=CC(=O)C=C[C@]5(C)[C@H]4[C@@H](O)C[C@]3(C)[C@]2(C(=O)CO)O1,0.656%,2.84%,-0.564%,3%,2.23%,1.78%,-4.33%,0.0175%,-0.194%,2.31%
CN(C)CCc1c[nH]c2ccc(C[C@H]3COC(=O)N3)cc12,-3.13%,-2.1%,0.0297%,-2.64%,-3.04%,-3.73%,-3.71%,-3.68%,-7.46%,-1.12%
CN(C)CCCN1c2ccccc2CCc2ccccc21,-0.201%,2.87%,0.728%,1.54%,6.76%,3.35%,3.17%,2.4%,-0.367%,2.4%
COc1ccc(Cl)cc1C(=O)NCCc1ccc(S(=O)(=O)NC(=O)NC2CCCCC2)cc1,-0.549%,1.98%,-0.628%,-1.16%,1.11%,0.0176%,2.28%,0.343%,1.26%,-1.12%
CCCCC(=O)O[C@]1(C(=O)CO)[C@@H](C)C[C@H]2[C@@H]3CCC4=CC(=O)C=C[C@]4(C)[C@@]3(F)[C@@H](O)C[C@@]21C,2.95%,4.71%,0.933%,4%,3.19%,1.27%,0.754%,0.551%,2.82%,2.04%
Nc1ccc(S(=O)(=O)Nc2ncccn2)cc1,0.254%,1.69%,0.776%,-0.452%,0.395%,0.228%,1.26%,-0.517%,1.02%,-2.51%
Nc1nc(Cl)nc2c1ncn2[C@H]1C[C@H](O)[C@@H](CO)O1,18.6%,8.52%,14.4%,39.6%,16.4%,14.2%,55.2%,41.7%,5.86%,17%
NC(N)=Nc1nc(CSCC/C(N)=N/S(N)(=O)=O)cs1,-1.68%,-1.77%,-1.85%,-0.682%,-0.78%,-1.75%,-0.722%,-1.56%,-8.72%,-0.00988%
Cc1cc(C2CCCCC2)n(O)c(=O)c1,68.5% and 63.3%,7.69% and 8.51%,54.5% and 43.2%,68.8% and 56.5%,8.59% and 9.1%,67.5% and 63.6%,81.5% and 63.9%,13.4% and 8.52%,-4.21% and -2.85%,21.3% and 10.6%
CC(=O)O[C@]1(C(C)=O)CC[C@H]2[C@@H]3C[C@H](C)C4=CC(=O)CC[C@]4(C)[C@H]3CC[C@@]21C,-3.25%,0.463%,-0.594%,-0.287%,-4.12%,-0.715%,31.3%,-4.85%,-6.53%,4.79%
OCCOCCN1CCN(C2=Nc3ccccc3Sc3ccccc32)CC1,0.62%,0.529%,4.12%,1.36%,2.86%,2.19%,0.74%,-0.167%,-0.798%,1.66%
C[C@@H]1CN(c2c(F)c(N)c3c(=O)c(C(=O)O)cn(C4CC4)c3c2F)C[C@H](C)N1,0.694%,1.71%,3.53%,1.04%,1.49%,-2.08%,33.6%,1.6%,-0.838%,-0.539%
NC(=O)NO,-5.64%,-0.579%,-2.73%,-1.74%,-1.77%,-4.15%,2.98%,-2.11%,-4.44%,1.21%
Cc1ccc(NC(=O)c2ccc(CN3CCN(C)CC3)cc2)cc1Nc1nccc(-c2cccnc2)n1,4.56% and 0.376%,3.89% and 0.0929%,5.28% and 3.03%,2.43% and -0.42%,8.41% and 4.83%,5.52% and -1.5%,3.25% and -0.323%,4.42% and 1.82%,4.93% and -0.526%,-15.8% and 0.752%
Cc1cccc(CN2CCN(C(c3ccccc3)c3ccc(Cl)cc3)CC2)c1 (stereo not given),6.1%,6.46%,7.93%,8.12%,6.5%,7.41%,3.84%,25.4%,4.9%,4.67%
O=C([O-])CC(O)(CC(=O)[O-])C(=O)[O-].O=C([O-])CC(O)(CC(=O)[O-])C(=O)[O-].[Bi+3].[K+].[K+].[K+].[K+].[K+],-1.08%,-0.559%,-0.17%,0.156%,-0.856%,0.952%,-0.691%,-1.2%,-0.266%,-15.3%
O=C1O[C@H]([C@@H](O)CO)C([O-])=C1O.[Na+],-5.78%,-2.29%,-0.532%,-4%,-3.28%,-5.19%,6.78%,-3.14%,-6.63%,2.95%
CC(=O)O[C@@]12CO[C@@H]1C[C@H](O)[C@@]1(C)C(=O)[C@H](O)C3=C(C)[C@@H](OC(=O)[C@H](O)[C@@H](NC(=O)OC(C)(C)C)c4ccccc4)C[C@@](O)([C@@H](OC(=O)c4ccccc4)[C@H]21)C3(C)C,8.91%,8.27%,8.76%,19.3%,24.5%,15.8%,55.1%,21.6%,8.93%,6.64%
CO[C@H]1/C=C/O[C@@]2(C)Oc3c(C)c(O)c4c(O)c(c(/C=N/N5CCN(C6CCCC6)CC5)c(O)c4c3C2=O)NC(=O)/C(C)=C\C=C\[C@H](C)[C@H](O)[C@@H](C)[C@@H](O)[C@@H](C)[C@H](OC(C)=O)[C@@H]1C,1.87%,1.82%,1.73%,2.34%,2.99%,2.94%,0.219%,-0.888%,1.12%,0.627%
CCC[C@@H]1C[C@@H](C(=O)N[C@@H]([C@H]2O[C@H](SC)[C@H](O)[C@@H](O)[C@H]2O)[C@@H](C)O)N(C)C1,-2.47%,0.84%,-0.347%,0.338%,-0.628%,-0.292%,0.119%,0.1%,-1.6%,0.849%
CC[C@@H]1/C=C(\C)C[C@H](C)C[C@H](OC)[C@H]2O[C@@](O)(C(=O)C(=O)N3CCCC[C@H]3C(=O)O[C@H](/C(C)=C/[C@@H]3CC[C@H](Cl)[C@H](OC)C3)[C@H](C)[C@@H](O)CC1=O)[C@H](C)C[C@@H]2OC,1.37%,4.05%,3.83%,5.36%,7.81%,2.73%,8.07%,5.69%,5.28%,5.19%

SMILES,growth inhibition (DIPGX29),growth inhibition (DIPGX37),growth inhibition (DIPGX7),growth inhibition (DIPGX9),growth inhibition (HGGX39),growth inhibition (HGGX6),growth inhibition (HNSC),growth inhibition (SUDIPGIV),growth inhibition (SUDIPGVI),growth inhibition (SUDIPGXIII)
NS(=O)(=O)c1cc2c(cc1Cl)N=C(CSCc1ccccc1)NS2(=O)=O,-2.8%,-0.538%,-2.64%,-1.82%,-3.59%,-4.3%,3.58%,-1.69%,-6.04%,-0.239%
CCN[C@@H]1C[C@H](N)[C@@H](O[C@H]2OC(CN)=CC[C@H]2N)[C@H](O)[C@H]1O[C@H]1OC[C@](C)(O)[C@H](NC)[C@H]1O,0.443%,3.8%,2.72%,2.1%,2.39%,-0.182%,8.55%,3.28%,2.97%,2.03%
C[C@]12CC[C@@H]3c4ccc(O)cc4C[C@@H](CCCCCCCCC[S+]([O-])CCCC(F)(F)C(F)(F)F)[C@H]3[C@@H]1CC[C@@H]2O (stereo not given in full),0.0636%,0.16%,0.804%,-0.923%,8.06%,-1.09%,2%,-0.255%,-0.348%,2.55%
COc1ccc(-c2nc3ccc(C4=NNC(=O)CC4C)cc3[nH]2)cc1 (stereo not given),0.372%,2.28%,1.98%,1.28%,3.99%,2.72%,3%,5.46%,-4.45%,0.884%
Nc1ccc(C(=O)NCC(=O)O)cc1,-0.487%,-0.247%,-0.0371%,0.0884%,1.62%,2.81%,-1.34%,1.42%,1.49%,0.0926%
CC[C@H](C)C(=O)O[C@H]1CCC=C2C=C[C@H](C)[C@H](CC[C@@H]3C[C@@H](O)CC(=O)O3)[C@H]21,3.29%,-2.48%,9.34%,3.1%,21.1%,12.9%,47.3%,15.3%,-4.05%,28.8%
CN(C)C(=N)NC(=N)N,-1.21%,-7.32%,-1.41%,-1.73%,-3.04%,-0.131%,-0.258%,-2.86%,-9.44%,-1.47%
CS(=O)(=O)OCCCCOS(C)(=O)=O,1.61%,2.89%,1.75%,1.86%,3.01%,2.25%,-0.43%,0.215%,0.662%,0.839%
Cc1c(-c2ccccc2)oc2c(C(=O)OCCN3CCCCC3)cccc2c1=O,-0.48%,-1.55%,0.152%,-0.867%,0.0272%,0.269%,-2.8%,-0.209%,-3.08%,-2.91%
Nc1cc(C(Cl)=C(Cl)Cl)c(S(N)(=O)=O)cc1S(N)(=O)=O,0.128%,3.1%,1.7%,0.825%,2.48%,1.57%,1.89%,1.51%,-1.12%,1.37%
C[N+]1(C)CCC(=C(c2ccccc2)c2ccccc2)CC1,1.61%,4.65%,2.7%,2.75%,2.04%,-0.684%,23.1%,4.27%,8.89%,1.56%
CCOC(=O)[C@H](CCc1ccccc1)N[C@@H](C)C(=O)N1[C@H](C(=O)O)C[C@@H]2CCC[C@@H]21,-3.8%,-1.96%,-1.64%,-2.68%,-4.08%,-5.1%,1.84%,-2.04%,-7.46%,-2.12%
N#Cc1c(N(CC(=O)O)CC(=O)O)sc(C(=O)O)c1CC(=O)O,-0.0468%,-1.11%,-0.504%,1.29%,1.34%,-1.45%,27.7%,1.52%,0.043%,-2.77%
CC(=O)Nc1ncc([N+](=O)[O-])s1,-0.525%,-1.35%,-1.25%,-0.952%,1.46%,1.88%,-5.25%,-1.68%,-0.127%,11.8%
CCS(=O)(=O)CCn1c([N+](=O)[O-])cnc1C,-0.456%,1.05%,-1.24%,-0.171%,-0.367%,-1.57%,-1.98%,-0.809%,-3.73%,0.464%
CCC(CC)[C@H](NC(C)=O)[C@@H]1[C@H](O)[C@@H](C(=O)O)C[C@H]1NC(=N)N,-0.417%,-0.255%,-0.771%,-0.84%,-1.05%,-1.09%,-1.8%,-0.387%,-0.749%,2.27%
O=c1n(CCCN2CCN(c3cccc(Cl)c3)CC2)nc2ccccn12,3.64%,2.01%,4.26%,3.67%,4.78%,3.57%,6.62%,2.09%,4.36%,0.00306%
CCN(CC)CCNC(=O)c1c(C)[nH]c(/C=C2\C(=O)Nc3ccc(F)cc32)c1C,25.8%,6.19%,11.1%,7.94%,7.9%,20.3%,71.3%,-3.41%,3.36%,-4.08%
CCN[C@H]1CN(CCCOC)S(=O)(=O)c2sc(S(N)(=O)=O)cc21,0.611%,0.875%,1.84%,0.558%,2.35%,2.83%,-0.529%,-0.244%,2.59%,-0.696%
CC(=O)O[C@H]1C[C@@H]2CC[C@@H]3[C@H](CC[C@@]4(C)[C@H]3C[C@H]([N+]3(C)CCCCC3)[C@@H]4OC(C)=O)[C@@]2(C)C[C@@H]1N1CCCCC1,0.923%,-0.759%,1.01%,1.13%,1.15%,-0.813%,1.96%,-0.377%,1.82%,-0.269%
